# Experimental data taken from paper PMC5540273 (PLoS ONE, 2017).
# Assays:
# PKAC-alpha = tested on: T1, PKAC-alpha
# T1 construct: gene PRKACA
# PIP5K2C = tested on: T2, PIP5K2C
# T2 construct: gene PIP4K2C
# PKAC-beta = tested on: T3, PKAC-beta
# T3 construct: gene PRKACB
# PIK4CB = tested on: T4, PIK4CB
# T4 construct: gene PI4KB
# 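Note: kd values determined as follow-up on hits from a single-replicate KINOMEscan panel screen.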
smiles,measurement,setting,value
NC(=O)c1sc(-n2cnc3ccccc32)cc1OCc1ccccc1F [GSK1024306],Kd,PLK1,9.6 nM
same,Kd,PLK2,25 nM
same,Kd,PLK3,52 nM
COc1cc2c(Nc3cccc(NC(=O)c4ccccc4)c3)ncnc2cc1OCCCN1CCOCC1 [GSK223810],Kd,PKAC-alpha,> 10000 nM
COc1cc2ncnc(Nc3ccc(OCc4ccccc4Br)c(Cl)c3)c2cc1OC.Cl [GI261590],Kd,PKN1,> 10000 nM
same,Kd,PRKCQ,> 10000 nM
CC(C)(C)c1ccc(-n2cnc3c(N)ncnc32)cc1 [SKF-97263],Kd,PIK3CG,2400 nM
CSc1nn2c(=O)cc(N3CCOCC3)nc2n1Cc1cccc(Cl)c1Cl [GSK2347225],Kd,PIK3CD,240 nM
Nc1nc(-c2ccccn2)c(-c2ccnc3ccccc23)s1 [GW548057],Kd,PIP5K1C,> 10000 nM
CN1CCC(n2cnc(-c3ccc(F)cc3)c2-c2ccnc(NC3CCNCC3)n2)CC1 [SB-229482],Kd,PIP5K2C,220 nM
CNc1nccc(-c2c(-c3ccc(F)cc3)ncn2C2CCN(C)CC2)n1 [SB-222903],Kd,PIP5K2C,39 nM
C[C@@H]1CCN(C(=O)CO)C[C@@H]1N(C)c1ncnc2[nH]ccc12,Kd,PKAC-beta,> 10000 nM
same,Kd,PKMYT1,> 10000 nM
CNc1nccc(-c2c(-c3ccc(F)cc3)ncn2CCCN2CCOCC2)n1 [SB-222516],Kd,PIM3,> 10000 nM
Fc1cccc(COc2ccc(Nc3ncnc4sc(-c5ccc[nH]5)cc34)cc2Cl)c1 [GW707818],Kd,PRKCH,> 10000 nM
CCc1nc(-c2cccc(C)c2)c(-c2ccnc(NC(=O)c3ccccc3)c2)s1,Kd,PIP5K2C,4100 nM
Cl.Cl.c1ccc(-c2cc3ccncc3cc2OC2CCNCC2)cc1 [GSK1122999],Kd,PRKCE,640 nM
same,Kd,PRKCH,390 nM
O=C(Nc1ccccc1F)NC1CCN(c2ccnc(Nc3ccc(F)cc3)n2)C1 (stereo not drawn) [GSK1379722],Kd,PIK4CB,> 10000 nM
O=C(c1ccc(-c2cc(-c3c[nH]nc3-c3ccccn3)ccn2)cc1)N1CCCC1 [GW792479],Kd,PIM1,> 10000 nM
same,Kd,PIP5K2C,21 nM
same,Kd,PRKCI,> 10000 nM
Cc1cccc(-c2nc(Nc3ccc4[nH]nnc4c3)c3ccccc3n2)n1 [GW867587],Kd,PRKD1,61 nM
same,Kd,PRKD2,83 nM
